This is part of a sample that, as a whole, favours compounds with a hit. Of some 83,000 tested, about 20% had one in any assay.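 Treatment: one concentration, 48 hours, 96-well format. Scoring: percent growth, with anything below 10 considered active.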 Values without a mark were called inactive. The source made the active and inactive calls.
Experiments:
Assay in all cases: NCI-60 one-dose screen, 48 h (100 = growth as untreated, 0 = no growth, -100 = all killed)
Settings in all cases: 10 µM
NCI-H23 lung = test system: NCI-H23 lung
NCI-H226 lung = test system: NCI-H226 lung
NCI-H322M lung = test system: NCI-H322M lung
HOP-62 NSCLC = test system: HOP-62 NSCLC
NCI-H460 lung = test system: NCI-H460 lung
NCI-H522 lung = test system: NCI-H522 lung
A549/ATCC NSCLC = test system: A549/ATCC NSCLC
786-0 renal = test system: 786-0 renal
COLO 205 colon = test system: COLO 205 colon
DU-145 prostate = test system: DU-145 prostate
K-562 leukemia = test system: K-562 leukemia
MALME-3M melanoma = test system: MALME-3M melanoma
MDA-MB-231 breast = test system: MDA-MB-231 breast
RXF 393 renal = test system: RXF 393 renal
SF-268 CNS = test system: SF-268 CNS
SF-295 CNS = test system: SF-295 CNS
SF-539 CNS = test system: SF-539 CNS
UACC-257 melanoma = test system: UACC-257 melanoma
M14 melanoma = test system: M14 melanoma
HCT-15 colon = test system: HCT-15 colon

SMILES | growth (NCI-H23 lung) | growth (NCI-H226 lung) | growth (NCI-H322M lung) | growth (HOP-62 NSCLC) | growth (NCI-H460 lung) | growth (NCI-H522 lung) | growth (A549/ATCC NSCLC) | growth (786-0 renal) | growth (COLO 205 colon) | growth (DU-145 prostate) | growth (K-562 leukemia) | growth (MALME-3M melanoma) | growth (MDA-MB-231 breast) | growth (RXF 393 renal) | growth (SF-268 CNS) | growth (SF-295 CNS) | growth (SF-539 CNS) | growth (UACC-257 melanoma) | growth (M14 melanoma) | growth (HCT-15 colon)
CCCCOc1ccc(NC(=O)Nc2nnc(C)s2)cc1 | 96.8% | 101% | 103% | 102% | 102% | -36.8% (active) | 41.4% | 93.5% | 120% | 120% | 83.8% | 118% | 90.7% | 110% | 109% | 87.4% | 95.3% | 22.5% | 91.4% | 99.5%
CCOC(=O)c1ccoc1 | 103% | 101% | 85.1% | 97.8% | 101% | 91.1% | 96.9% | 99.1% | 101% | 109% | 93.8% | 100% | 128% | 110% | 108% | 108% | 95.6% | 80.3% | 106% | 97%
O=C1/C(=C\c2ccc(F)cc2)CN(C(=O)c2ccccc2)C/C1=C\c1ccc(F)cc1 | 61.8% | 36.6% | 73.6% | 53.3% | 58% | -8.75% (active) | 49.2% | 33.6% | 50.9% | 31.7% | 4.01% (active) | 8.3% (active) | -25.9% (active) | 26.6% | 26% | -3.21% (active) | 69.2% | 36.5% | 4.22% (active) | 1.64% (active)
Cc1cc(C)c(NC(=O)c2sc3nc4c(cc3c2N)C(=O)CCC4)c(C)c1 | 33% | 77.1% | 56.3% | 36.9% | 6.43% (active) | -14.7% (active) | 23% | 30.4% | -6.14% (active) | 10% | 19.8% | 42.1% | 35.7% | -6.66% (active) | 38.6% | -11.3% (active) | -6.5% (active) | 48.7% | 16.4% | 31.8%
COc1cc2cc3c(nc2cc1OC)CCN3Cc1ccc(NC(=O)Nc2cc(C(F)(F)F)cc(C(F)(F)F)c2)cc1 | 77.9% | 92.6% | 72.5% | 97.5% | 63.3% | 51.8% | 52.1% | 81.4% | 90% | 94.7% | 49.8% | 92.1% | 57.4% | 82.5% | 78.6% | 69.6% | 86.8% | 89% | 77.4% | 76.1%
COc1ccc(-c2cc(/C=C/C(=O)c3cc(OC)c(OC)c(OC)c3)[nH]n2)cc1OC | 47.2% | 63% | 1.57% (active) | -27% (active) | -45.7% (active) | -69.8% (active) | 20.8% | -57.9% (active) | -42.5% (active) | 0.588% (active) | 5.1% (active) | -17.5% (active) | -25.3% (active) | -16.9% (active) | -45.7% (active) | 29.1% | -51.4% (active) | 69.6% | 53.2% | -15.5% (active)
CCCCC/C=C/C(=O)CCc1ccc(O)c(OC)c1 | 89.2% | 87.8% | 106% | 107% | 97.3% | 60.8% | 82.6% | 91.1% | 108% | 76.9% | 59.9% | 23% | 79.3% | 74.6% | 86.9% | 96.4% | 90.1% | 91.9% | 80.7% | 88.2%
c1ccc(CP(Cc2ccccc2)c2ccccc2)cc1 | 97.9% | 105% | 87.3% | 99.4% | 112% | 83.1% | 97% | 93.5% | 106% | 113% | 83.4% | 82.3% | 98.3% | 113% | 110% | 82.4% | 110% | 95.5% | 95.4% | 95.1%
